Assay outcomes as filed in PubChem BioAssay.
The list is not random: actives were taken first. Their share in the collection is about 3%.
EBV LMP1 NFkB: Epstein-Barr LMP1 NF-kappaB reporter inhibition; LMP1-induced NF-kappaB luciferase reporter cells, luminescence; inhibition, % at 12.5 µM; 350,000 compounds, 0.69% hits; in the data active = inhibition above about 41%; inconclusive = no clear call, values can overlap the other calls;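 also: 0% = neutral control wells and 100% = reference inhibitor control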
TROY NFkB inh: TROY signaling inhibition; Q293 LMP1-TROYcd NF-kB luciferase reporter, 4 h; inhibition, % at 10 µM; 360,000 compounds, 0.98% hits; AID 1347056;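 active = compounds whose plate-normalised and pattern-corrected inhibition of the luciferase reporter signal at the single screening dose is 50% or more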
MITF act: MITF TRPM1 promoter activation in melanoma cells. AID 588334. activation, % at 12.5 µM. SK-MEL-5 TRPM1-promoter luciferase, 24 h; % of positive control, neutral wells = 0. 300,000 compounds, 0.75% hits;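 active = mean activation of at least 80% with every replicate also reaching 80%; inconclusive = mean reaches 80% but some replicate falls short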;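 also: 0% = neutral control wells and 100% = parthenolide positive control wells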
LGR2 inh: Drosophila LGR2 receptor signaling inhibition; AID 720647; HEK293 LGR2, CRE-luciferase, bursicon-stimulated, 4 h; inhibition, % at 9.99 µM; 380,000 compounds, 0.35% hits;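 active = drop in luminescence signal, shown as inhibition above about 50% in the replicate tests, limit read from the data, passing the limit was not always enough; inconclusive = probably only some replicates passing the limit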;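 also: agonist challenge used bursicon conditioned medium at about half maximal strength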
MITF TRPM1 inh: inhibitors of MITF-driven TRPM1 promoter in melanoma cells; SK-MEL-5 TRPM1 promoter luciferase, 24 h; 330,000 compounds, 0.83% hits; inhibition, % at 12.5 µM;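 active = mean inhibition across replicates of 60% or more, whatever share of single replicates reaches that level; inconclusive = some that reach 60%, reason not given; inactive = mean inhibition across replicates below 60%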
TWEAK Fn14 block: TWEAK-Fn14 signaling inhibition | TWEAK-stimulated Fn14 reporter cells, luciferase luminescence, 8 h | inhibition, % at 10 µM | 360,000 compounds, 2% hits | AID 1159606; in the data active = inhibition above about 50%
* = called active by the depositor; ? = inconclusive; · = no result given; ! = not active in a repeat.

SMILES	EBV LMP1 NFkB	TROY NFkB inh	MITF act	LGR2 inh	MITF TRPM1 inh	TWEAK Fn14 block
Cn1nc(C(F)(F)F)c2cc(C(=O)Nc3ccc(C(F)(F)F)cc3)sc21	14	51*	·	24	-8	41
CN1CCN(C(=O)c2cc([N+](=O)[O-])cc([N+](=O)[O-])c2)CC1	11	-4	·	8	·	80*
O=C(N/N=C/c1ccc(OCC(=O)N2CCOCC2)cc1)c1ccccc1Cl	-2	-22	1	-12	0	-6
c1ccc(COc2ccc(-c3csnn3)cc2)cc1	-23	-44	94*	·	-94	2
C(=N\Nc1nc2ccccc2[nH]1)/c1c[nH]c2ccccc12	-53	-25	123*	-58	-112	51*
Cc1c2cnn(CC(=O)N3CCOCC3)c(=O)c2c(C)n1Cc1ccc(F)cc1	·	6	·	6	·	7
O=C(Nc1cccc(S(=O)(=O)Nc2ccccc2F)c1)c1ccc2ccccc2n1	4	16	1	-5	-8	33
COc1ccc(NC(=O)Nc2cccc3c2O[C@@H](CN(C)C)[C@H](C)CN([C@H](C)CO)C3=O)cc1	·	·	·	-5	·	·
C=CC(=O)N1C/C(=C/c2ccccc2)C(=O)/C(=C\c2ccccc2)C1	85*	73*	-97	100*	97*	105*
COc1ccc(NC(=O)c2cc(-c3cccc(OC)c3)on2)cc1	-3	-11	30	1	-20	-6
Fc1ccc2nc(N3CCCC3)sc2c1	-23	-54	156*	-59	-138	-1
O=[N+]([O-])c1ccc(N2CCN(C(=S)NCc3ccc(Cl)cc3)CC2)cc1	29	36	0	17	-2	64*
CCNC(=O)C[C@H]1C=C[C@H](NC(=O)NC2CCCCC2)[C@H](CO)O1	·	·	·	3	·	·
CC(C)=CC(=O)Nc1ccc(Br)cc1	-29	-68	107*	-69	-97	-21
C=CC(=O)Nc1cccc(Oc2ncnc3[nH]cc(-c4cnc5ccccc5c4)c23)c1	12	53*	-28	·	31	65*
O=C(Nc1ccc(N2CCCCCC2)cc1)c1ccccc1Cl	-24	1	19	-84	-19	-49
CC[n+]1c(/C=C/c2ccc(N(C)C)cc2)ccc2ccccc21	52*	74*	-88	11	90*	71*
C[C@@H](NC(=O)C[C@@H]1C=C[C@H](NC(=O)C2CCC2)[C@H](CO)O1)c1ccccc1	·	·	·	4	·	·
CCOc1ccc2oc(C(=O)Nc3ccc4c(c3)OCO4)c(C)c2c1	-16	-69	90*	-99	-74	4
O=C(Nc1ccccc1)c1cc(C2CCCN(C(=O)c3ccccc3)C2)on1 (stereo not given)	·	-58	·	-24	·	-7
COc1cc(C(=O)Nc2nc(-c3ccc(C)cc3)cs2)ccc1OCC(=O)N1CCOCC1	5	57*	8	2	-5	46
Cc1ccc(CCNC(=O)CCc2nc3ccccc3[nH]2)cc1	57*	6	11	25	-8	1
Oc1ccc(Nc2nc(N3CCCC3)c3ccccc3n2)cc1	-12	-23	-27	76*	28	-150
O=C(Nc1nc2cc3c(cc2s1)OCCO3)C1CCCCC1	-14	36	91*	9	-86	46
CCN(CC)S(=O)(=O)c1cc(NC(=O)CSc2nnc(N)s2)ccc1C	0	12	-1	·	4	-5
SMILES	EBV LMP1 NFkB	TROY NFkB inh	MITF act	LGR2 inh	MITF TRPM1 inh	TWEAK Fn14 block
CC(=O)c1cccc(NC(=O)c2cc(-c3ccco3)nc3ccccc23)c1	4	19	-2	12	8	65*
CC(C)C#Cc1ccc([C@@H]2[C@@H](CO)N3C(=O)CN(C(=O)Cc4ccccc4)C[C@H]23)cc1	·	·	·	-19	·	·
COC(=O)c1cc(CSc2nc3ccc(C)cc3[nH]2)oc1C	11	·	-7	·	10	92*
COc1ccc(CN(C)C[C@H]2OCCCC[C@H](C)Oc3ccc(NC(=O)Nc4cccc5ccccc45)cc3C(=O)N([C@H](C)CO)C[C@H]2C)cc1	·	·	·	-1	·	·
O=C(NC1CCC1)[C@@H]1[C@@H](CO)[C@@H]2Cn3c(ccc(-c4ccccc4)c3=O)[C@@H]2N1Cc1ccccn1	·	·	·	-6	·	·
COc1ccc2c3c([nH]c2c1)[C@H](CO)N(C(=O)c1ccccc1)CC31CCN(C(=O)NC(C)C)CC1	·	·	·	-11	·	·
CCc1ccc(OCC(=O)NC(NC(=S)Nc2ccccc2C)C(Cl)(Cl)Cl)cc1 (stereo not given)	8	51*	-15	22	15	44
COc1ccc(NC(=O)N(C)C[C@@H]2Oc3ccc(NS(=O)(=O)c4ccc(F)cc4)cc3CC(=O)N([C@@H](C)CO)C[C@H]2C)cc1	·	·	·	-3	·	·
CCOC(=O)c1cnc(-n2nc(C)cc2C)nc1NC1CCCCC1	39	54*	-51	·	51	49
Cc1cccc(NC(=O)c2ccc3c(c2)OCCO3)c1	9	3	3	?	-4	36
Cc1ccc(S(=O)(=O)N[C@@H]2CC[C@@H](CCNC(=O)Nc3ccc(Cl)cc3)O[C@H]2CO)cc1	·	·	·	0	·	·
Cc1ccc(-n2nc3c(N4CCC(C(=O)N5CCCCCC5)CC4)nnc(C)c3c2C)cc1	-13	22	4	·	-9	-28
Cc1cc(C)cc(N=Cc2ccc([N+](=O)[O-])s2)c1	-8	-21	-26	-5	28	21
CCN1[C@@H]2c3ccc(C4=CCCCC4)c(=O)n3C[C@H]1[C@H](CO)[C@H]2C(=O)N1CCOCC1	·	·	·	-12	·	·
Cc1ccc(S(=O)(=O)N(C)C[C@@H]2Oc3ccc(NC(=O)CCCCCC(=O)Nc4ccccc4N)cc3CC(=O)N([C@H](C)CO)C[C@@H]2C)cc1	·	·	·	0	·	·
COc1cc(-c2cnc3c(NC=O)cc(-c4ccccc4)cn23)cc(OC)c1OC	·	24	·	-48	·	19
CC(C)C#Cc1ccc2c(c1)O[C@H](CN(C)Cc1cncnc1)[C@H](C)CN([C@H](C)CO)S2(=O)=O	·	·	·	-8	·	·
CCN1CCN(Cc2ccc(NC(=O)c3ccc(C)c(NC(=O)c4cccc(-c5cn[nH]c(=O)c5)c4)c3)cc2C(F)(F)F)CC1	61*	-32	-21	·	19	-188
CCS(=O)(=O)NCC[C@@H]1CC[C@@H](NS(=O)(=O)c2cccc(F)c2)[C@H](CO)O1	·	·	·	-1	·	·
O=C(/C=C/Nc1ccc(S(=O)(=O)Nc2ncccn2)cc1)c1cccs1	-6	42	-7	1	10	60*
CCOC(=O)Cc1csc(NC(=O)c2cc3c(s2)CCCC3)n1	1	-24	18	-16	-20	-6
